Measured values reported in PubChem BioAssay AID1857 (The Scripps Research Institute Molecular Screening Center, 2009).
Hit rate of the full screen: of about 1,300 compounds, about 290 (22%) were called active.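 Rule for the calls: active = inhibition above the mean of all tested compounds plus 3 SD (cut at about 19% in these data); inactive = the rest.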 Only a sample is shown.

test system: VIM-2 metallo-beta-lactamase (Pseudomonas aeruginosa); test: VIM-2 CCF2 hydrolysis inhibition, orthogonal readout – biochemical, FRET, epi-absorbance artifact exclusion, artefact control for selective VIM-2 inhibitor project, confirmation (AID 1857); conditions: purified VIM-2, CCF2 FRET substrate hydrolysis; at 5.6 µM; stronger effect = higher value;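 note: 0% = VIM-2 plus DMSO and 100% = no enzyme wells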

inhibition, active:
Cn1c(-c2sccc2OCc2cccc(C(F)(F)F)c2)n[nH]c1=S 58.2%
CCc1cc(=O)oc2cc(C)cc(OCC(=O)N3CCC[C@@H]3C(=O)O)c12 32.9%
Nc1cccc2c1C(=O)N(Cc1nnc(-c3ccccc3Br)o1)C2=O 29.6%
COc1ccc(Cc2nnc(NS(=O)(=O)Cc3ccccc3)s2)cc1 29.2%
COc1cc(-c2nn3c(-c4cccc(C)c4)nnc3s2)cc(OC)c1OC 22.2%
CNC(=O)c1ccsc1NC(=O)c1ccc(S(=O)(=O)N2CCOCC2)cc1 37.1%
O=C1Nc2cc(C(=O)N3CCC(N4CCCCC4)CC3)ccc2S/C1=C\c1ccccc1 53.6%
CC(C)(C)CC(=O)Nc1nnc(SCC(=O)NCc2cccs2)s1 45.5%
CCN1CCN(CCNC(=O)c2ccc3c(c2)NC(=O)/C(=C\c2ccc(OC)c(OC)c2)S3)CC1 31%
C=CCn1c(-c2ccccc2OCC)n[nH]c1=S 40.4%
CC(=O)c1ccc(-c2ccc(Cn3c(C)nc4cc(N)c(C)nc43)cc2)cc1 42.1%
CC(NS(=O)(=O)c1ccccc1)c1n[nH]c(=S)n1-c1ccccc1 (configuration not stated) 38.4%

inhibition, inactive:
Cc1ccc(Cl)cc1-c1ccc(/C=N/n2cnnc2)o1 -0.56%
CCOC(=O)N1CCN(C(=O)C2CCN(c3ncnc4c3sc3cccc(F)c34)CC2)CC1 1.58%
CN(C)CCNc1ccc(-c2n[nH]c(=O)c3ccccc23)cc1[N+](=O)[O-] -1.97%
Cn1c2ccccc2c(=O)c2c(O)cccc21 -1.24%
Nc1nnc2c(C(F)(F)F)nc3ccccc3n12 2.08%
CCOCCCNc1c(CC)c(C)c(C#N)c2nc3ccccc3n12 0.59%
CCN1CCCC1CNC(=O)c1cc2c(=O)n(C)c3ccccc3c2n1C (configuration not stated) -2.42%
NC(=O)C1CCN(C(=O)COc2ccc3c4c(c(=O)oc3c2)CCC4)CC1 -2.54%
Cc1cc([N+](=O)[O-])c(-c2ccc(/C=N/n3cnnc3)o2)cc1Cl -0.73%
COC(=O)c1ccc(-c2noc(CN(Cc3ccccn3)CC3CCCO3)n2)cc1 (configuration not stated) -11.9%
Cc1cc(-c2ccc(/C=N/n3cnnc3)o2)c([N+](=O)[O-])cc1C -2.34%
Cc1cc(NCc2ccco2)n2c(nc3ccccc32)c1C#N -12.9%
Cn1c(=O)c2c(nc(N3CCOCC3)n2CCNC2=NCCC2)n(C)c1=O 1.09%
CCOc1cc(/C=C2\SC(N3CCCCC3)=NC2=O)ccc1O 1.41%
CCN1CCN(C(=O)Cn2nc(C)n3c(cc4c(OC)cccc43)c2=O)CC1 1.55%
CCOc1cc(/C=C2\SC(N3CCCC(C)C3)=NC2=O)ccc1O (configuration not stated) -2.85%
COc1ccc(-c2nn3c(-c4ccccc4)nnc3s2)cc1OC 1.85%
COc1ccc(Nc2cc(C)nc(-n3nc(C)cc3C)n2)cc1 -53.5%
COc1cc(NC(=O)C2=C(C)OCCS2)c(Cl)cc1C(=O)NCCN1CCN(C)CC1 2.07%
COC(=O)c1c(NC(=O)c2ccc(S(=O)(=O)N3CCOCC3)cc2)sc2c1CCN(C(C)C)C2 1.2%
CCC1CCCCN1CCCNC(=O)c1cc2c(Cl)nc3ccccc3c2s1 (configuration not stated) 3.62%
Cc1nc2ccccc2c2oc(C(=O)NCCCN3CCC(C)CC3)cc12 1.71%
COc1cc(/C=N/Nc2nn3cnnc3c3ccccc23)cc(OC)c1OC 0.17%
O=C(NCCCN1CCOCC1)c1cnn2c(-c3ccccc3)cc(-c3ccccc3)nc12 -2.83%
Clc1cc(-c2ccc(/C=N/n3cnnc3)o2)ccc1Br -1.55%
CN1CCN(c2ccc(NC(=O)c3ccc4c(c3)[nH]c(=O)n4Cc3ccc(F)cc3)cc2)CC1 -0.35%
Fc1ccc(-c2ccc(CNCc3ccccn3)o2)cc1Cl -13.3%
CC1CCCC(C)N1CCCNC(=O)c1cc2c(=O)n(C)c3ccccc3c2n1C (configuration not stated) -7.42%
O=C(NC(=S)Nc1ccccc1C(=O)O)c1ccc(-c2ccc(Br)cc2)o1 11.2%
O=C(COc1cc2oc(=O)c3c(c2cc1Cl)CCC3)NCCCN1CCOCC1 -0.64%
CCCc1ccc(OCCNC(=O)c2ccco2)cc1 -1.44%
COc1nc(N=C(N)N)nc2c(C)cccc12 -4.99%
COc1ccc(/C=N/N(C)C2=NS(=O)(=O)c3ccccc32)cc1OC -2.83%
Cc1cccn2c(=O)c(C=O)c(Nc3ccc(S(N)(=O)=O)cc3)nc12 2.01%
CCN(CC)CCOc1ccc2c(c1)C(=NNC(=O)c1ccccn1)c1cc(OCCN(CC)CC)ccc1-2 2.33%
Cc1cc(C)c2nc3nc(C)cc(C)c3c(N)c2c1 -10.3%
COc1ccc(CCn2c(=N)c(C(=O)NCC3CCCO3)cc3c(=O)n4cccc(C)c4nc32)cc1OC (configuration not stated) -3.31%
O=c1[nH]c(-c2ccccc2)c(-c2ccccc2)[nH]1 -3.81%
CCN(CC)c1ccc2cc(C(N)=O)/c(=N\NC(=O)c3ccncc3)oc2c1 11.1%
Cc1ccc2nc(C)c3c(c2c1)N(c1ccccc1)CC3 -1.46%
